We go through 11 compounds from PubChem BioAssay.

Activity calls are given as the source filed them. Unless noted, no rule for the calls is given here.

The nature of assay [1]: circadian clock period modulators, cell-based, LOPAC library, luminescence reporter (AID 2774).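 Also: values are relative to mean of DMSO wells on each plate.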 The following applies: circadian reporter cells, at 7 µM, actives lie on both sides.
Assay [2] has as its system Hepatitis C virus NS3 helicase. Nature of the assay: HCV NS3 helicase inhibitors, primary screen, biochemical, fluorescence polarization, LOPAC1280 library (AID 687035; in the data active = inhibition above about 37%). The following applies: Purified HCV NS3 helicase, Cy5-dT15 ssDNA binding fluorescence polarization; stronger effect = higher value; concentration not given here. (Fluorescence polarisation rises when a labelled molecule tumbles more slowly, as on binding a larger partner.)

A short description of assay [3]: Cy5 fluorescence quenching or enhancement artefacts, artefact control for HCV NS3 helicase inhibitor project, biochemical, LOPAC1280 (AID 687037). The following applies: Cy5-DNA-NS3h complex fluorescence interference counterscreen.
A short description of assay [4]: sensitizers of A549 cells to miR-34 induction, primary screen, imaging, A549 dox-inducible miR-34, nuclei and caspase counts (AID 1347080;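 active = compounds whose cell count with miR-34 switched on is under 0.7 times the count with it off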). The following applies: A549 miR-34 inducible, Hoechst nuclei count, 48 h.
Assay [5] is described as follows: phospholipid biosynthesis inhibitors in animal cells, primary screen, cell-based, LOPAC library, screen 4 (AID 1347384). The following applies: phospholipid biosynthesis inhibition screen, at 10 µM.
Assay [6] is described as follows: viability rescue of complex I mutant cybrids, primary screen, cell-based, galactose medium, ATP luminescence (AID 1645843;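 active = z-score of at least 1.8 in each of two replicates, scored against plate mean and spread of sample wells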;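 also: positive z means more ATP and so rescue of galactose-driven cybrid death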). The following applies: complex I mutant cybrid cells, 72 h, stronger effect = higher value.
Setting [7] is: stronger effect = lower value, cell number ratio, induced over uninduced.
The mark [8] stands for this setting: measured here: relative caspase fold change +Dox/-Dox.
Setting [9] is: measured here: total cells with miR-34 induction, stronger effect = lower value.
The mark [10] stands for this setting: measured here: total cells without miR-34 induction.

One may read the inhibition as the relative decrease from the control value, in per cent. In the case of `NC(=O)C1=CN(C2OC(COP(=O)(O)OP(=O)(O)OC[C@H]3O[C@@H](n4cnc5c(N)ncnc54)C(OP(=O)(O)O)[C@H]3O)C(O)C2O)C=CC1` (some centres undefined), the period change in assay [1] was -0.03 h (inactive). Besides, the inhibition in assay [2] was -4% (inactive). In assay [3], the fluorescence ratio (interference) is 1 (inactive). Moreover, the fold change in assay [4] (setting [7]) is 1.07 (inactive); in assay [4] (setting [8]), 1.18. The results for the cell count in assay [4] (setting [9]) and in assay [4] (setting [10]) were 9810 and 9130, respectively. Besides, in assay [5], the result was inactive. The z-score in assay [6] was 1.12 (inactive).
With `Nc1ncnc2c1ncn2C1CCCC1`, in assay [1], the period change is 0.035 h (inactive). For the same compound, in assay [2], the inhibition was -6% (inactive). For the same compound, in assay [3], the fluorescence ratio (interference) is 0.9 (inactive). For the same compound, the fold change in assay [4] (setting [7]) is 1.02 (inactive); in assay [4] (setting [8]), 2.13. Moreover, the figures for the cell count in assay [4] (setting [9]) and in assay [4] (setting [10]) were 10400 and 10200, respectively. In addition, in assay [5], the compound was called inactive. Besides, in assay [6], the z-score was -0.07 (inactive).
Regarding `COc1cc(C(O)C(=O)O)ccc1O` (centres undefined), the period change in assay [1] is 0.03 h (inactive). Also, in assay [2], the inhibition was -2% (inactive). Also, the fluorescence ratio (interference) in assay [3] is 1 (inactive). In addition, the values for the fold change in assay [4] (setting [7]) and in assay [4] (setting [8]) were 0.986 (inactive) and 1.43, respectively. The cell count in assay [4] (setting [9]) stood at 10600; in assay [4] (setting [10]), 10700. In addition, the compound was classed as inactive in assay [5]. Besides, the z-score in assay [6] is -0.02 (inactive).
For the compound `CCCC[C@@]1(C2CCCC2)Cc2cc(OCC(=O)O)c(Cl)c(Cl)c2C1=O`, the period change in assay [1] was -0.06 h (inactive). Also, in assay [2], the inhibition is 0% (inactive). Besides, the fluorescence ratio (interference) in assay [3] is 1 (inactive). Moreover, the fold change was 0.958 (inactive) in assay [4] (setting [7]) and 1.45 in assay [4] (setting [8]). Further, the cell count in assay [4] (setting [9]) is 8870; in assay [4] (setting [10]), 9260. In assay [5], the outcome was inactive. Further, in assay [6], the z-score was 2.93 (active).
As for `Cc1cccc(C2CN(C)CCc3c2cc(O)c(O)c3Cl)c1` (centres undefined), the period change in assay [1] was 0.11 h (inactive). Further, in assay [2], the inhibition is -4% (inactive). The fluorescence ratio (interference) in assay [3] is 1 (inactive). Besides, the fold change in assay [4] (setting [7]) is 0.998 (inactive); in assay [4] (setting [8]), 1.65. Moreover, the cell count in assay [4] (setting [9]) stood at 6330; in assay [4] (setting [10]) it was 6340. In addition, the compound was called inactive in assay [5]. Moreover, the z-score in assay [6] is -1.29 (inactive).
Consider `CC(N)(Cc1ccc(O)cc1)C(=O)O` (centres undefined), for which the period change in assay [1] is -0.14 h (inactive). In assay [2], the inhibition is -1% (inactive). For the same compound, the fluorescence ratio (interference) in assay [3] was 0.9 (inactive). Moreover, the fold change in assay [4] (setting [7]) is 1 (inactive); in assay [4] (setting [8]) it was 0.646. The cell count in assay [4] (setting [9]) and in assay [4] (setting [10]) was 9440 in each case. In assay [5], the outcome was inactive. The z-score in assay [6] is 1.32 (inactive).
As to `CC1(C)CCC=[N+]1[O-]`, in assay [1], the period change is -0.065 h (inactive). For the same compound, in assay [2], the inhibition is -2% (inactive). Besides, the fluorescence ratio (interference) in assay [3] is 1 (inactive). In addition, the fold change was 0.955 (inactive) in assay [4] (setting [7]) and 0.876 in assay [4] (setting [8]). The cell count in assay [4] (setting [9]) turned out to be 9650; in assay [4] (setting [10]), 10100. Also, the compound was classed as inactive in assay [5]. Further, in assay [6], the z-score is 0.285 (inactive).
On to `O=c1cc(O)cc(/C=C/c2ccc(O)c(O)c2)o1`, for which, in assay [1], the period change is -0.02 h (inactive). Also, the inhibition in assay [2] is -1% (inactive). Further, the fluorescence ratio (interference) in assay [3] was 1 (inactive). Further, the fold change is 1.09 (inactive) in assay [4] (setting [7]) and 1.07 in assay [4] (setting [8]). Moreover, the cell count in assay [4] (setting [9]) turned out to be 9040; in assay [4] (setting [10]) it was 8270. Further, the call in assay [5] was inactive. Also, the z-score in assay [6] is -0.475 (inactive).
`CC(N)=NCCCC[C@@H](N)C(=O)O`: the period change in assay [1] is 0.055 h (inactive). Also, the inhibition in assay [2] is -4% (inactive). In addition, the fluorescence ratio (interference) in assay [3] was 0.9 (inactive). Also, the fold change was 1.08 (inactive) in assay [4] (setting [7]) and 1.26 in assay [4] (setting [8]). Moreover, the figures for the cell count in assay [4] (setting [9]) and in assay [4] (setting [10]) were 11400 and 10600, respectively. Besides, in assay [5], the compound was classed as inactive. Besides, the z-score in assay [6] was 0.39 (inactive).
In the case of `C[C@H](O)C(=O)C1=Nc2c(nc(N)[nH]c2=O)NC1`, in assay [1], the period change is 0.19 h (inactive). The inhibition in assay [2] was -3% (inactive). For the same compound, the fluorescence ratio (interference) in assay [3] is 0.9 (inactive). Further, the fold change was 0.965 (inactive) in assay [4] (setting [7]) and 1.64 in assay [4] (setting [8]). Also, the cell count turned out to be 10200 in assay [4] (setting [9]) and 10500 in assay [4] (setting [10]). Besides, in assay [5], the outcome was inactive. In assay [6], the z-score was 0.4 (inactive).
`OC[C@H]1O[C@@H](n2cnc3c(NC4CCCC4)ncnc32)C(O)[C@H]1O` (some centres undefined): the period change in assay [1] was -0.095 h (inactive). Moreover, in assay [2], the inhibition is -5% (inactive). The fluorescence ratio (interference) in assay [3] is 1 (inactive). Moreover, the fold change in assay [4] (setting [7]) was 0.956 (inactive); in assay [4] (setting [8]), 1.31. Further, the cell count in assay [4] (setting [9]) was found to be 9220; in assay [4] (setting [10]) it was 9650. Also, in assay [5], the compound was classed as inactive. For the same compound, the z-score in assay [6] is 1.05 (inactive).
